Where “and” joins values, the source holds several entries; their conditions need not be identical. Equal entries are not always repeated. Records with an inconclusive call do not appear. Calls of active or inactive are those of the source. Unless noted, calls come from the whole dose curve; as a rule, active = well fitted curve in the direction sought with a large enough effect; inconclusive = small, poorly fitted or top-dose-only effect, or another doubt; inactive = no such curve, though single readings can be large; an effect the other way counts as inactive or inconclusive.
Tests used:
[1] = target: Glucocorticoid receptor (Homo sapiens) (UniProt P04150); experiment: GR-EFC Redistribution (AID 451; calls by dose curve; note: potency is the fitted concentration of half-maximal effect); settings: CHO-K1 GR-EFC translocation, beta-gal luminescence, 2 h
Chain of Glucocorticoid receptor (Homo sapiens) (P04150 whole entry, looked up, the tested form may be a part): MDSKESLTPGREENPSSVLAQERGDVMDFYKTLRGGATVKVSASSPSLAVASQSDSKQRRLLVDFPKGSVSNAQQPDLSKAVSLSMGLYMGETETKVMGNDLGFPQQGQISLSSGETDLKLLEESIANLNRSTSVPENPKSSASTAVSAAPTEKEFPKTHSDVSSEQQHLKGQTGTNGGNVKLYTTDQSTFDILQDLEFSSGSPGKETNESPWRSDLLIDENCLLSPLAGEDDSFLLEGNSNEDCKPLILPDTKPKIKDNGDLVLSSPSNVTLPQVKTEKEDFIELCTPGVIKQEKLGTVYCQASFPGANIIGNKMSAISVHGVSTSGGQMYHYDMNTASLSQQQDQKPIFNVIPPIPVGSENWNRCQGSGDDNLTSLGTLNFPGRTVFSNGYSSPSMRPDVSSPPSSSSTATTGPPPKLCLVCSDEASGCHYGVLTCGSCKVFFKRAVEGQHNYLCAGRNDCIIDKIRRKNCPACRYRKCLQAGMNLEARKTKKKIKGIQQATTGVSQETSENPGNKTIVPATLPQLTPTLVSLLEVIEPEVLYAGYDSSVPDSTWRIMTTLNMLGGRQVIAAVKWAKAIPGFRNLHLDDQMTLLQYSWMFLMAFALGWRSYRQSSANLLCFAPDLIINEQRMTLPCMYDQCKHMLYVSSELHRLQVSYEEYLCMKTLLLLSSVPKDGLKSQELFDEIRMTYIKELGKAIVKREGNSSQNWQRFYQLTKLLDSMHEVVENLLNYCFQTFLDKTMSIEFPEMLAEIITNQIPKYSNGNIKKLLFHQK
Outline: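 CHO-K1 cells stably expressing nuclear-localized β-gal enzyme acceptor and GR fused C-terminally to the enzyme donor fragment; ligand-driven nuclear translocation restores β-gal by complementation. Compounds titrated up to 46 uM final, 2 h at 37 °C; luminescence read.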

[2] = target: Mitogen-activated protein kinase 10 (Mus musculus) (UniProt Q61831); experiment: JNK3 AlphaScreen Assay (AID 530; active = well fitted curve in either direction with a large enough effect, not every such curve was filed as active;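 note: kinase came from lysate of stimulated human HepG2 cells; signal reports phosphorylation of biotinylated GST-cJun 1-79 at Ser73 with 10 µM ATP; % is set by controls: 0 for no effect and ±100 for the full control effect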); settings: JNK3 lysate, c-Jun phosphorylation; series mostly up to 57.1 µM
Outline: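 JNK3 came from HepG2 lysates pre-activated with IL-1beta and TNF-alpha and phosphorylated biotinylated GST-cJun (1-79) at 10 uM ATP, pH 7.6, room temperature. Compounds were titrated. AlphaScreen signal used anti-phospho-cJun (Ser73) antibody.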

[3] = Cell Viability - N2a (AID 540); settings: N2a mouse neuroblastoma cell viability; activity change, negative = cytotoxicity: at 92.2 µM (top of the series);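 note: plate controls were DMSO alone for no effect and tamoxifen control for full effect; nearly all actives have a fitted effect of over 45% in size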
Outline: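 Mouse neuroblastoma N2a cells (1500/well) were preincubated 5 hr at 37 °C, then exposed to compounds for 40 hr at 37 °C in complete medium. Viability was read as intracellular ATP by CellTiter-Glo luminescence; AC50 from Hill fits.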

[4] = Cell Viability - NIH 3T3 (AID 541); settings: NIH 3T3 cell viability, qHTS; activity change, negative = cytotoxicity: at 92.2 µM (top of the series);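 note: plate controls were DMSO alone for no effect and tamoxifen positive control for full effect; nearly all actives have a fitted effect of over 25% in size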
Outline: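 NIH 3T3 mouse embryo fibroblasts (1000 cells/well) were plated in complete medium and treated with compound for 40 hr at 37 °C. Viability was read as intracellular ATP by CellTiter-Glo luminescence; AC50 values came from Hill-equation fits of concentration-response data.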

[5] = Cell Viability - HUV-EC-C (AID 542); settings: HUV-EC-C endothelial cell viability, qHTS; series mostly up to 92.2 µM; note: % is set by controls: 0 for no effect and ±100 for the full control effect; nearly all actives have a fitted effect of over 35% in size
Outline: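 HUV-EC-C normal human vascular endothelial cells, 1000 cells/well, pre-incubated 5 hr at 37 °C, then exposed to compounds for 40 hr at 37 °C in complete medium. Viability measured as intracellular ATP by CellTiter-Glo luminescence; AC50 from Hill fits.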

[6] = Cell Viability - H-4-II-E (AID 543); settings: H-4-II-E rat hepatoma viability; series mostly up to 92.2 µM; note: % is set by controls: 0 for no effect and ±100 for the full control effect; nearly all actives have a fitted effect of over 35% in size
Outline: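 Rat hepatoma H-4-II-E cells (1500/well) were plated, incubated 5 hr at 37 °C, then exposed to compounds for 40 hr at 37 °C. Cellular ATP was read by CellTiter-Glo luminescence; AC50 came from Hill-equation fits of concentration-response data.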

[7] = Cell Viability - SH-SY5Y (AID 544); settings: SH-SY5Y neuroblastoma cell viability; viability change, negative = cytotoxic: at 92.2 µM (top of the series); note: nearly all actives have a fitted effect of over 55% in size
Outline: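 Human neuroblastoma SH-SY5Y cells (1500/well) in complete medium were exposed to compounds for 40 hr at 37 °C; intracellular ATP was then quantified by CellTiter-Glo luminescence after 20 min at room temperature. AC50 came from Hill-equation concentration-response fits.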

[8] = Cell Viability - Renal Proximal Tubule (AID 545); settings: renal proximal tubule cells viability, primary cells of rat origin; series mostly up to 91.7 µM; note: nearly all actives have a fitted effect of over 40% in size
Outline: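 Rat renal proximal tubule primary cells, 1000/well, exposed to compounds for 40 hr at 37 °C in complete medium; cellular ATP read by CellTiter-Glo luminescence. AC50 from concentration-response fitted with standard Hill equation.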

[9] = Cell Viability - Mesenchymal (AID 546); settings: mesenchymal cells viability, qHTS; series mostly up to 91.7 µM;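 note: cells exposed to compound for 40 hours before reading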
Outline: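 Normal human renal glomerulus-derived kidney mesenchymal cells, 1000 per well in complete medium, were treated with compounds for 40 hr at 37 °C. Viability was read as intracellular ATP by CellTiter-Glo luminescence; AC50 values came from Hill-equation fits of qHTS concentration-response data.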

[10] = target: 3',5'-cyclic-AMP phosphodiesterase 4B (Homo sapiens) (UniProt Q07343); experiment: qHTS Assay for Inhibitors of PDE-IV (AID 607; active = well fitted activation curve with a large enough effect in the main read-out, with a control signal flat, not every such curve was filed as active; note: % of control where 0% means no effect); settings: HEK293 ACTOne CNG channel cells, membrane potential fluorescence; series mostly up to 22.9 µM
Chain of 3',5'-cyclic-AMP phosphodiesterase 4B (Homo sapiens) (Q07343 whole entry, looked up): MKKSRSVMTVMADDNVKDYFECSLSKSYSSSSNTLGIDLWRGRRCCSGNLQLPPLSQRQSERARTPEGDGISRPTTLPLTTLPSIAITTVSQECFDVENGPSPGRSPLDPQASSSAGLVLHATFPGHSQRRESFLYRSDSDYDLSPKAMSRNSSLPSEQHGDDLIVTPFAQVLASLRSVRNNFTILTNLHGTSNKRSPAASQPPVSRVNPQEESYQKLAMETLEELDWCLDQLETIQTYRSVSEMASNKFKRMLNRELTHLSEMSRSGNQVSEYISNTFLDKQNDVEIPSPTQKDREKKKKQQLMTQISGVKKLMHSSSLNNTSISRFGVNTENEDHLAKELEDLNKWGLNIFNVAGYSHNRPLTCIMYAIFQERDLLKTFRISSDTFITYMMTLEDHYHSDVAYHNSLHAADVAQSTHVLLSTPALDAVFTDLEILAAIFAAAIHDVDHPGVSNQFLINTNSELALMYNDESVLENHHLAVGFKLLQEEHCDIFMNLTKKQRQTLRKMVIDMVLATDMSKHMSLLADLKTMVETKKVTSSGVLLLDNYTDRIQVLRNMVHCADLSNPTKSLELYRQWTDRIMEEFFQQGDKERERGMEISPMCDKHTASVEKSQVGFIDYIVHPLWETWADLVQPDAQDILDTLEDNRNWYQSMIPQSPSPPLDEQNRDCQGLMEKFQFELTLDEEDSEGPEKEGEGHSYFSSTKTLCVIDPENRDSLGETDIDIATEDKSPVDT
Outline: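 ACTOne HEK293 cells carry a modified cAMP-gated CNG channel and express endogenous PDE4; plated 1000 cells/well, compounds up to 22.9 uM final. Membrane-potential dye fluorescence (ex 535/em 590) was read; parental cells received 10 uM forskolin + 100 uM RO 20-1724.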

[11] = Cellular Toxicity (caspase-3) HepG2 (AID 654); settings: HepG2 caspase-3 activation, luminescence, 0% = DMSO only, 100% = tamoxifen; series mostly up to 92.2 µM;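 note: cells exposed to compound for 16 hours before reading; 0% = DMSO alone and 100% = caspase signal from 100 µM tamoxifen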
Outline: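 HepG2 cells (1500/well) in complete medium were treated with compounds for 16 hr at 37 °C. Caspase-3/7 activity was then read as luminescence from peptide-aminoluciferin cleavage. AC50 came from Hill fits, normalized to DMSO and 100 uM tamoxifen.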

[12] = Cellular Toxicity (caspase-3) Jurkat (AID 655); settings: Jurkat caspase-3 activation, luminescence; series mostly up to 92.2 µM;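 note: cells exposed to compound for 16 h at 37 °C before reading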
Outline: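 Jurkat cells (5000/well) in complete medium exposed 16 h at 37 C; caspase-3/7 activity read by Caspase-Glo luminescence after 20 min at room temperature. Normalized to DMSO and 100 uM tamoxifen; AC50 from Hill fits.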

[13] = Cellular Toxicity (caspase-3) HUV-EC-C (AID 656); settings: HUV-EC-C cells, caspase-3 activation (apoptosis), vehicle = 0, 100 µM tamoxifen = 100%; series mostly up to 92.2 µM
Outline: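 HUV-EC-C cells (1000/well) in complete medium, compound-treated 16 h at 37 °C; caspase-3/7 activity read by Caspase-Glo 3/7 luminescence. Normalized to DMSO (basal) and 100 uM tamoxifen (100%); AC50 from Hill-equation concentration-response fits.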

[14] = Cellular Toxicity (caspase-3) SHSY5Y (AID 657); settings: SH-SY5Y caspase-3 activation, DMSO zero, 10 µM staurosporine = 100%; series mostly up to 91.7 µM
Outline: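 SH-SY5Y human neuroblastoma cells, 1500/well, exposed to compound for 16 hours at 37 °C in complete medium. Caspase-3/7 activity read by Caspase-Glo luminescence after 1 hr at room temperature, normalized to DMSO and 10 uM staurosporine; AC50 from Hill fit.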

[15] = Cellular Toxicity (caspase-3) BJ (AID 658); settings: BJ fibroblasts, luminescence, normalized: DMSO 0%, staurosporine 100%; series mostly up to 91.7 µM
Outline: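 Luminescent aminoluciferin-substrate cleavage reports caspase 3/7 activity in normal human BJ fibroblasts after 16 hr compound exposure at 37 °C. Normalized to DMSO (basal) and 10 uM staurosporine (100%); AC50 from Hill fit of concentration-response.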

[16] = Cellular Toxicity (caspase-3) Mesangial (AID 660); settings: mesangial cells, normalized: DMSO 0%, 100 µM tamoxifen 100%; series mostly up to 91.7 µM;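 note: cells exposed to compound for 16 h before the caspase read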
Outline: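 Human renal glomerular mesangial cells (1000/well) were treated with compounds for 16 h at 37 °C in complete medium, then caspase 3/7 activity was read by Caspase-Glo luminescence. Data were normalized to DMSO and 100 uM tamoxifen; AC50 from Hill fits.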

[17] = Cellular Toxicity (caspase-3) H-4-II-E (AID 663); settings: H-4-II-E rat hepatoma, scaled: DMSO 0%, 100 µM tamoxifen 100%; series mostly up to 92.2 µM;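 note: cells exposed to compound for 16 hr before readout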
Outline: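 Luminescence from caspase-cleaved aminoluciferin substrate, read 20 min after reagent addition, reports caspase 3/7 activation in rat H-4-II-E cells after 16 hr compound exposure. Normalized to DMSO (basal) and 100 uM tamoxifen (100%); AC50 from Hill fits.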

[18] = Cellular Toxicity (caspase-3) Hek293 (AID 664); settings: HEK293 caspase-3 activation; caspase-3 activation: at 92.2 µM (top of the series), DMSO = 0%, 100 µM tamoxifen = 100%;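 note: cells exposed to compound for 16 h at 37 °C before readout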
Outline: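 HEK293 cells were exposed to compounds in complete medium for 16 hr at 37 °C, then caspase-3/7 activity was read by Caspase-Glo 3/7 luminescence after 20 min at room temperature. Data normalized to DMSO and 100 uM tamoxifen; AC50 from Hill fits.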

[19] = Cellular Toxicity (caspase-3) N2a (AID 665); settings: N2a cells, luminescence, normalized: DMSO 0%, 10 µM staurosporine 100%; series mostly up to 92.2 µM;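 note: compound exposure lasted 16 h at 37 °C before readout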
Outline: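 Mouse N2a neuroblastoma cells (1500/well) were treated with compounds for 16 h at 37 °C, then caspase-3/7 activity was read by Caspase-Glo luminescence after 1 h at room temperature. Data were normalized to DMSO and 10 uM staurosporine; AC50 from Hill fits.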

[20] = target: Glucocorticoid receptor (Homo sapiens) (UniProt P04150); experiment: GR-GFP Redistribution (AID 450;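 active = compounds whose dose series gives a full or clear partial fitted curve of increased nuclear translocation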; note: potency is the fitted concentration of half-maximal effect); settings: U2OS GR-GFP nuclear translocation, laser cytometry, 2 h

NS(=O)(=O)c1cc2c(cc1Cl)NCNS2(=O)=O
inactive: Potency [1] > 46 µM and > 20.6 µM | outcome [2] | activity change, negative = cytotoxicity [3] -6.72% | Potency [4] | outcome [5] | Potency [6] | Potency [7] | Potency [8] | outcome [9] | Potency [10] | outcome [11] | Potency [12] | outcome [13] | outcome [14] | outcome [15] | outcome [16] | outcome [17] | Potency [18] | outcome [19]

CN(C)C(=N)N=C(N)N
inactive: Potency [1] > 20.6 µM | outcome [2] | Potency [10]

NCCc1cnc[nH]1
inactive: Potency [20] > 46 µM | Potency [1] > 46 µM | outcome [2] | Potency [10]

CN1CCC(=C2c3ccccc3CC(=O)c3sccc32)CC1
inactive: Potency [1] > 46 µM and > 20.6 µM | outcome [2] | Potency [10]

O=C(CCCN1CCC(O)(c2ccc(Cl)cc2)CC1)c1ccc(F)cc1
inactive: outcome [2] | Potency [10]

OCCN(CCO)c1nc(N2CCCCC2)c2nc(N(CCO)CCO)nc(N3CCCCC3)c2n1
inactive: outcome [2] | Potency [10]

COc1ccc(CCN(C)CCCC(C#N)(c2ccc(OC)c(OC)c2)C(C)C)cc1OC (stereo not given)
inactive: outcome [2] | activity change, negative = cytotoxicity [3] -16.5% | outcome [5] | Potency [7] | Potency [8] | outcome [9] | outcome [11] | Potency [12] | outcome [13] | outcome [14] | outcome [15] | outcome [16] | outcome [17] | Potency [18] | outcome [19]

CC(C)NCC(O)c1ccc(O)c(O)c1 (stereo not given)
inactive: outcome [2] | activity change, negative = cytotoxicity [3] 0.719% | Potency [4] | outcome [5] | Potency [6] | Potency [7] | Potency [8] | outcome [9] | outcome [11] | Potency [12] | outcome [13] | outcome [14] | outcome [15] | outcome [16] | outcome [17] | Potency [18] | outcome [19]
